Among the data in PubChem BioAssay (Tox21) are Potency and outcome values, retold here.

A number with no mark means an inactive call. Records with an inconclusive call do not appear. Calls of active or inactive are those of the source. Unless noted, the call rests on the fitted dose curve.

The nature of assay [1]: Nuclear factor erythroid 2-related factor 2/antioxidant responsive element (Nrf2/ARE) small molecule agonists: qHTS cell viability counter screen in human keratinocytes (AID 1919968; active means well fitted curve in the direction sought with a large enough effect in the repeat runs; an effect the other way counts as inactive or inconclusive; further: nearly all actives have a fitted effect of over 55% in size). The method in brief: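 Measured as CellTiter-Fluor fluorescence, this readout tracks cytotoxicity in the same wells as the ARE-luciferase screen. HaCaT reporter cells (1,500/well) received compounds after a 5 h pre-incubation and were exposed for 23 h.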
Background: In qHTS, concentration-response curves come from the screen itself.

Assay [2] can be described thus: Nuclear factor erythroid 2-related factor 2/antioxidant responsive element (Nrf2/ARE) small molecule agonists: luciferase reporter gene qHTS assay in human keratinocytes (AID 1919969). Further: nearly all actives have a fitted effect of over 35% in size. Further: potency means the concentration at half of the fitted maximal effect.
In assay [3] the target is Gonadotropin-releasing hormone receptor (Homo sapiens) (UniProt P30968). As to the kind of experiment: Human gonadotropin-releasing hormone receptor (GnRHR) small molecule agonists, calcium flux assay in GnRHR-HEK293 cells (AID 1920063). Further: nearly all actives have a fitted effect of over 35% in size. The method in brief: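 Fluorescence kinetics (480 nm excitation, 540 nm emission; 3 min, 1 s steps) report calcium mobilisation in human GnRHR-HEK293 cells in agonist mode. Dye incubation: 1 h, 37 C.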
Sequence of Gonadotropin-releasing hormone receptor (Homo sapiens) (P30968 whole entry, looked up): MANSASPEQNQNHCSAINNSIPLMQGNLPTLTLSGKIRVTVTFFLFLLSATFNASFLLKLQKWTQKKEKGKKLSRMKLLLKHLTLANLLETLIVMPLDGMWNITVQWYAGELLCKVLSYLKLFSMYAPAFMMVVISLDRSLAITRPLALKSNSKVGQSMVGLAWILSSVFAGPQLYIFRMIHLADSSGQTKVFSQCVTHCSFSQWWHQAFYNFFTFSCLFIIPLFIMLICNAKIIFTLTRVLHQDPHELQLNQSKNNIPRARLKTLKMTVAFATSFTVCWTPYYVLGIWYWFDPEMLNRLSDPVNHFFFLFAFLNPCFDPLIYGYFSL

The target of assay [4] is KiSS-1 receptor (Homo sapiens) (UniProt Q969F8). As to the kind of experiment: Human kisspeptin (KISS1R) small molecule agonists, calcium flux assay in KISS1R-HEK293 cells (AID 1920064; active means well fitted curve in the direction sought with a large enough effect in the repeat runs; an effect the other way counts as inactive or inconclusive). The method in brief: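 Measures KISS1R agonism through calcium-sensitive dye fluorescence in stably transfected HEK293 cells, read for 3 min after pin-tool compound delivery; 15-point titrations in triplicate.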
Sequence of KiSS-1 receptor (Homo sapiens) (Q969F8 whole entry, looked up): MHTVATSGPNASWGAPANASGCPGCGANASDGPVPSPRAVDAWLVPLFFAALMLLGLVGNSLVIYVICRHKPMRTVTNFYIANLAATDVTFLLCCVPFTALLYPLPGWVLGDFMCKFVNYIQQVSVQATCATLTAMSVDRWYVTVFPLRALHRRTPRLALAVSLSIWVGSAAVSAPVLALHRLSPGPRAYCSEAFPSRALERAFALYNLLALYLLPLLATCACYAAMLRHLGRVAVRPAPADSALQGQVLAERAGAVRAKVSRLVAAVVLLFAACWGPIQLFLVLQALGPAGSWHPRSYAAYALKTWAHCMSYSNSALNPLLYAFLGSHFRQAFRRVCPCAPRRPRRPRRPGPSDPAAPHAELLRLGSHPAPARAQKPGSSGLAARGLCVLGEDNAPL
For orientation: A change in cytosolic calcium serves as a functional read-out for many receptors and channels.

Assay [5] can be described thus: G protein-coupled receptor (GPCR) small molecule agonists, calcium flux assay: HEK293 wild type cell line counter screen (AID 1920065). A digest of the protocol:
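Readout: fluorescence at 480 nm excitation/540 nm emission, sampled at 1 s intervals for 3 min. Cells had been cultured 18 h, then dye-loaded 1 h at 37 C before compound or ATP addition.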

Assay [6] can be described thus: p53 small molecule agonists, cell-based qHTS assay with human liver microsomes (AID 1963577).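 Further: p53 response element beta-lactamase reporter cells with liver microsomes plus NADPH.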 The method in brief: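 Reporter activation was measured by LiveBLAzer fluorescence intensity in p53RE-bla cells, which had been exposed to compounds for 16 h at 37 C alongside 0.5 mg/mL human liver microsomes and 0.5 mg/mL NADPH (final concentrations).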
The nature of assay [7]: p53 small molecule agonists, cell-based qHTS assay with rat liver microsomes (AID 1963578). A digest of the protocol:
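Compound in DMSO added to p53RE-bla cells 5 h post-plating; rat microsomes/NADPH 0.5 mg/mL final; 16 h, 37 C; LiveBLAzer 2 h RT.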

Assay [8] is described as follows: p53 small molecule agonists, cell-based qHTS assay with human liver microsomes: qHTS cell viability counter screen (AID 1963579). Further: nearly all actives have a fitted effect of over 45% in size. The method in brief: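 HLM-supplemented (0.5 mg/mL final) and NADPH-supplemented (0.5 mg/mL final) p53RE-bla cultures, 4,000 cells per well, were dosed with compounds in DMSO for 16 h at 37 C; luminescent ATP detection (CellTiter-Glo, 30 min, room temperature) quantified surviving cells.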

Assay [9] is described as follows: p53 small molecule agonists, cell-based qHTS assay with rat liver microsomes: qHTS cell viability counter screen (AID 1963580). Further: nearly all actives have a fitted effect of over 45% in size. The method in brief:
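Intracellular ATP, by CellTiter-Glo luminescence, defines viability. HCT-116 p53RE-bla cells, 4,000 per well, were compound-treated in the presence of rat liver microsomes and NADPH for 16 h at 37 C.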

Assay [10] in a line: p53 small molecule agonists, cell-based qHTS assay: qHTS cell viability counter screen (AID 1963581). Further: nearly all actives have a fitted effect of over 45% in size. The method in brief:
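In the same plates used for the p53 bla reporter, HCT-116 cells given compounds for 16 h at 37 C received CellTiter-Glo; luminescence was recorded 30 min later at room temperature.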

Assay [11] can be described thus: p53 small molecule agonists, cell-based qHTS assay (AID 1963582; active means well fitted activation curve with a large enough effect in the signal ratio in the repeat runs, not every such curve was filed as active; the % refers to the signal ratio). A digest of the protocol: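 Compounds are pin-transferred in DMSO onto p53RE-bla cells and incubated 16 h at 37 C. The B/G FRET beta-lactamase substrate is then applied for 2 h at RT and fluorescence recorded.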
The target of assay [12] is 5-hydroxytryptamine receptor 2A (Homo sapiens) (UniProt P28223). As to the kind of experiment: 5-hydroxytryptamine receptor 2A (HTR2A) small molecule antagonists, cell-based qHTS assay (AID 1963586). Further: nearly all actives have a fitted effect of over 45% in size. Further: potency means the concentration at half of the fitted maximal effect. The method in brief: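 Antagonist-mode intracellular calcium assay: DOI (4 nM) added after 5 min compound pre-incubation at room temperature to dye-loaded HTR2A-CHO cells. Fluorescence followed for 3 min, sampled every second.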
Sequence of 5-hydroxytryptamine receptor 2A (Homo sapiens) (P28223 whole entry, looked up): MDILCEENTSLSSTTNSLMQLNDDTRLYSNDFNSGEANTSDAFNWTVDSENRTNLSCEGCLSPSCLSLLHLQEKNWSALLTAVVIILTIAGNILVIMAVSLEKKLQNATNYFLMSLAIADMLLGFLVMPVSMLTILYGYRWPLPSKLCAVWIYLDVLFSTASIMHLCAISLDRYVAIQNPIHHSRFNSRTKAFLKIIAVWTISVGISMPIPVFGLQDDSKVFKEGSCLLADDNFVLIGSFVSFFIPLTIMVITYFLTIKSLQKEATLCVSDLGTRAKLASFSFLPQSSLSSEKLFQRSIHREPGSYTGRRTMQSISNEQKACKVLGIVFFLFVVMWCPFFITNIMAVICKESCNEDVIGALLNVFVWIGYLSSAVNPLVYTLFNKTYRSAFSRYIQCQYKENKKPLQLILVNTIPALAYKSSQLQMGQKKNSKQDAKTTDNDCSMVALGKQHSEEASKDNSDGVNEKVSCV

For assay [13] the target is unchanged. As to the kind of experiment: 5-hydroxytryptamine receptor 2A (HTR2A) small molecule agonists, cell-based qHTS assay (AID 1963587). Further: nearly all actives have a fitted effect of over 30% in size. The method in brief: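 Kinetic calcium-flux fluorescence (2 min, 1 sec intervals) after compound addition in agonist mode. HTR2A-CHO cells were cultured 18 h, then dye-loaded 1 h at 37 C.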
Assay [14] concerns the target Muscarinic acetylcholine receptor M1 (Homo sapiens) (UniProt P11229). As to the kind of experiment: Cholinergic receptor muscarinic 1 (CHRM1) small molecule antagonists, cell-based qHTS assay (AID 1963588). Further: nearly all actives have a fitted effect of over 40% in size. Further: potency means the concentration at half of the fitted maximal effect. A digest of the protocol:
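CHRM1-CHO calcium-flux assay, antagonist mode. Cells were seeded 18 h, dye-loaded 1 h at 37 C and given compound for 5 min at RT, then acetylcholine was added at 50nM. FDSS fluorescence was read 3 min; 15 concentrations, three runs.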

The target is the same in assay [15]. As to the kind of experiment: Cholinergic receptor muscarinic 1 (CHRM1) small molecule agonists, cell-based qHTS assay (AID 1963589). Further: nearly all actives have a fitted effect of over 35% in size. A digest of the protocol: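 Each compound was tested at 15 concentrations across three independent runs on dye-loaded CHO cells stably expressing human CHRM1, reading intracellular calcium fluorescence kinetically at 1 sec intervals.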

For assay [16], the target named is Beta-2 adrenergic receptor (Homo sapiens) (UniProt P07550). As to the kind of experiment: Adrenergic beta2 receptor (ADRB2) small molecule antagonists, cell-based qHTS assay (AID 1963592). Further: series mostly up to about 92 µM; nearly all actives have a fitted effect of over 50% in size. The method in brief:
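Cells (CHO, stable ADRB2 overexpression) incubated 18-20hr at 37C; compounds added from DMSO; agonist mix (1nM isoproterenol, 100uM IBMX, 25uM Ro-20-1724) added; 0.5hr RT; d2-cAMP and anti-cAMP-cryptate added; 1hr RT; 665/615 nm read.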

Assay [17] addresses D(2) dopamine receptor (Homo sapiens) (UniProt P14416). As to the kind of experiment: Dopamine D2 receptor (DRD2) small molecule agonists, cell-based qHTS assay (AID 1963594). Further: nearly all actives have a fitted effect of over 35% in size. The method in brief: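 cAMP accumulation in DRD2-HEK293 cells measured by HTRF after 1 h detection; compounds added 10 min before NKH477 (200nM […]) forskolin-analogue stimulation, 30 min at room temperature, with Ro20-1724 present at 0.1 mM final.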

Assay [18] has the same target. As to the kind of experiment: Dopamine D2 receptor (DRD2) small molecule antagonists, cell-based qHTS assay (AID 1963595; active means well fitted inhibition curve with a large enough effect in the signal ratio in the repeat runs, with a control signal flat; the % refers to the signal ratio). A digest of the protocol: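 HTRF cAMP read-out at 665 and 620 nm emission (340 nm excitation). Antagonist mode: compounds were tested against 12 nM quinpirole in DRD2-HEK293 cells, with 200 nM NKH477 raising cAMP and 0.1 mM Ro20-1724 blocking its breakdown.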

Assay [19] in a line: cAMP Responsive Elements (CRE) small molecule antagonists, cell-based qHTS assay (AID 1963591; active means well fitted inhibition curve with a large enough effect in the signal ratio in the repeat runs, not every such curve was filed as active; the % refers to the signal ratio). A digest of the protocol: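 Inhibition of NKH477-driven (0.25 uM final) CRE-beta-lactamase signal in HEK293T cells, 3 h compound exposure at 37 °C, detected by FRET substrate fluorescence.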

Sequence of D(2) dopamine receptor (Homo sapiens) (P14416 whole entry, looked up): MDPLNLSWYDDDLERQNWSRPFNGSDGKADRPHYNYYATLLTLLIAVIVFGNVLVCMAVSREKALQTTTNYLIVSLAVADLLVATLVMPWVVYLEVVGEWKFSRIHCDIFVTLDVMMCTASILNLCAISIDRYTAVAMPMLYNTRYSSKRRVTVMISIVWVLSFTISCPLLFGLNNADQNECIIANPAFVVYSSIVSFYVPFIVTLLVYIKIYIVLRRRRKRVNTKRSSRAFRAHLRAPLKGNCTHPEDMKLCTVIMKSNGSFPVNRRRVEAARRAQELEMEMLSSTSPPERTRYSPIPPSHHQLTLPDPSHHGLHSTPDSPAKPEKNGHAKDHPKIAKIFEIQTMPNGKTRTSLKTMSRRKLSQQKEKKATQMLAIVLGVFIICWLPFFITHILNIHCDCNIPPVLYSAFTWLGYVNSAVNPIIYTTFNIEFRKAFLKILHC
Sequence of Beta-2 adrenergic receptor (Homo sapiens) (P07550 whole entry, looked up): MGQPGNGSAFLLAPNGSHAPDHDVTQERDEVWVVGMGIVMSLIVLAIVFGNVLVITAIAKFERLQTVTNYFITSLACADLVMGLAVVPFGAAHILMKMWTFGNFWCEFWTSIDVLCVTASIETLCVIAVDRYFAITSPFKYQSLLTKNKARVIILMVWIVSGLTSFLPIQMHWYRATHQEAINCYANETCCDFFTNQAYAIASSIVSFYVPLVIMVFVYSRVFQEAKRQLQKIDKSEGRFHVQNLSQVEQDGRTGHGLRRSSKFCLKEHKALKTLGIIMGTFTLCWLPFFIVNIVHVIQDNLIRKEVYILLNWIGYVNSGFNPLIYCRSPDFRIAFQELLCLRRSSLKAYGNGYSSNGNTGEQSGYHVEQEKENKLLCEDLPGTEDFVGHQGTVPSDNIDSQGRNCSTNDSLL
Sequence of Muscarinic acetylcholine receptor M1 (Homo sapiens) (P11229 whole entry, looked up): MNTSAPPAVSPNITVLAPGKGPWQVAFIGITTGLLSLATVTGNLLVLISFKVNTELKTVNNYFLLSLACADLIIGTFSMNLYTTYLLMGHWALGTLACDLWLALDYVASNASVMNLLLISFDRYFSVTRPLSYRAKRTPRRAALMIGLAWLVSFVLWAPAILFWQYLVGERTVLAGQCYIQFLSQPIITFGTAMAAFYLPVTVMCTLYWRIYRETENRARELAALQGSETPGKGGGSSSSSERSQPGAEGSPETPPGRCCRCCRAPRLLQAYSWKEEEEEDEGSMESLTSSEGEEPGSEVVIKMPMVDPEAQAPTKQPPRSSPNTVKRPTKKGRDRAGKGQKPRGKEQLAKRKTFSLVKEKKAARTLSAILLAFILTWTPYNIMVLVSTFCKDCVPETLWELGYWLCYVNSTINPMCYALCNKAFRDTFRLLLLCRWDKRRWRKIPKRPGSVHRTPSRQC

As to `Cc1ccc(S)cc1`, the Potency result in assay [1], in assay [3], in [6], in assay [7], in assay [8] and in assay [9] was “inactive” each time. The Potency entry in assay [10], in assay [11], in [13], in [14], in assay [15] and in assay [16] was “inactive” in each case. For the same compound, the Potency entry in [17] and in assay [18] was “inactive” in each case. In addition, the Potency in assay [2] was 24.3 µM (active); in assay [12] it was 42.1 µM (active). The result in assay [4] and in assay [5] was inactive.
In the case of `CN1CCCN=C1COC(=O)C(O)(c1ccccc1)C1CCCCC1` (stereo not given), the Potency entry in [1], in assay [2], in assay [3], in assay [6], in assay [7] and in assay [8] was “inactive” throughout. For the same compound, the Potency result in [9], in assay [10], in [11], in assay [12], in [13] and in [15] was “inactive” throughout. Moreover, the Potency entry in [19], in assay [16], in assay [17] and in assay [18] was “inactive” throughout. Moreover, the result in [4] and in assay [5] was inactive. Further, the Potency in assay [14] was 0.0116 µM (active).
Turning to `CCOC(=O)C1CC(=O)C(=C(O)C2CC2)C(=O)C1` (stereo not given), the Potency result in assay [1], in assay [2], in assay [3], in assay [6], in [7] and in assay [8] was “inactive” in each case. Further, the Potency result in [9], in [10], in [11], in assay [12], in assay [13] and in assay [14] was “inactive” in each case. Moreover, the Potency entry in assay [15], in [19], in assay [16], in assay [17] and in [18] was “inactive” throughout. Besides, the outcome in assay [4] and in assay [5] was inactive.
For the compound `CCOC(=O)c1ccccc1`, the Potency result in assay [1], in [2], in assay [3], in [6], in [7] and in assay [8] was “inactive” throughout. In addition, the Potency result in assay [9], in assay [10], in assay [11], in assay [12], in assay [13] and in assay [14] was “inactive” throughout. For the same compound, the Potency result in [15], in assay [19], in assay [16], in [17] and in assay [18] was “inactive” in each case. In addition, the outcome in [4] and in [5] was inactive.
On to `C=CCOc1nc(OCC=C)nc(OCC=C)n1`, for which the Potency result in [1], in [2], in assay [3], in [6], in assay [7] and in assay [8] was “inactive” each time. Moreover, the Potency entry in [9], in [10], in assay [11], in [12], in [13] and in assay [14] was “inactive” each time. Besides, the Potency entry in [15], in [19], in assay [17] and in assay [18] was “inactive” in each case. The outcome in assay [4] and in assay [5] was inactive.
As to `CCCn1cnc2c1c(=O)n(CCCCC(C)=O)c(=O)n2C`, the Potency entry in [1], in assay [2], in [3], in [6], in assay [7] and in assay [8] was “inactive” in each case. The Potency entry in [9], in assay [10], in assay [11], in assay [12], in assay [13] and in assay [14] was “inactive” in each case. Moreover, the Potency entry in [15], in assay [16] and in [17] was “inactive” throughout. In addition, the result in [4] and in assay [5] was inactive.
